Source: PubChem BioAssay (EPA / NIEHS)
Inconclusive results are not listed. The source made the active and inactive calls. The calls were made as follows: active = hit-call score of the fitted dose curve at least 0.9, where 1 is the maximum; inconclusive = response in the unintended direction; inactive = score below 0.9.

How the values were obtained:
[1] = TOX21_p53_BLA_p2_viability: Viability Assessment in the Tox21 HCT-116 p53 Agonism Beta-lactamase Assay, Phase 2 (AID 2283591);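 also: actives lower the ATP signal meaning cytotoxicity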
How it was run: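 Cytotoxicity readout: CellTiter-Glo ATP luminescence, 30 min at room temperature, after the beta-lactamase read. Cells were HCT116 exposed 16 h at 37C to compounds pin-transferred at 217-fold dilution from DMSO stocks.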

[2] = target: Cellular tumor antigen p53 (Homo sapiens) (UniProt P04637); experiment: TOX21_p53_BLA_p2_ratio: Tox21 HCT-116 p53 Agonism Beta-lactamase Assay, Ratio, Phase 2 (AID 2283592)
Sequence of Cellular tumor antigen p53 (Homo sapiens) (P04637 whole entry, looked up): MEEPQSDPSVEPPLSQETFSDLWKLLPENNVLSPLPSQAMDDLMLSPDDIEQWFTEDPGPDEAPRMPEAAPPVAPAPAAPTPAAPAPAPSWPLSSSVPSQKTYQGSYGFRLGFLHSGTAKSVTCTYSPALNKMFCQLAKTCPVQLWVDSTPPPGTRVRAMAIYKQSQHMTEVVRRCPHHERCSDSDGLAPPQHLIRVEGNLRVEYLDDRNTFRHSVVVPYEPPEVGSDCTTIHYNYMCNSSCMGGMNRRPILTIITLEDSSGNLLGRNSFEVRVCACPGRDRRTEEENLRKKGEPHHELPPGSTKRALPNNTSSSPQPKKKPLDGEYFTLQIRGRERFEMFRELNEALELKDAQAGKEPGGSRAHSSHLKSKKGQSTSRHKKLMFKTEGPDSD
How it was run: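 Plated HCT116 p53-bla cells (4000/well) received compound after 5 h, then 16 h at 37C/5% CO2. CCF4-AM added, 2 h RT. Ratio of 460 to 530 nm emission taken as the p53 reporter signal.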

[3] = TOX21_p53_BLA_p3_viability: Viability Assessment in the Tox21 HCT-116 p53 Agonism Beta-lactamase Assay, Phase 3 (AID 2283593);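 also: cells exposed to compound for 16 h before reading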
How it was run: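 Cellular ATP was quantified by CellTiter-Glo luminescence, read after 30 min at room temperature. Beforehand, HCT116 cells (4000/well) received compound 5 h post-seeding, 217-fold diluted from DMSO, then incubated 16 h at 37C.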

[4] = target: Cellular tumor antigen p53 (Homo sapiens) (UniProt P04637); experiment: TOX21_p53_BLA_p3_ratio: Tox21 HCT-116 p53 Agonism Beta-lactamase Assay, Ratio, Phase 3 (AID 2283596)
How it was run: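 Cells were seeded at 4000/well, rested 5 h at 37C, then dosed with DMSO compound solutions (217-fold dilution) for 16 h. CCF4-AM substrate was loaded for 2 h at room temperature, and the 460/530 nm emission ratio was fitted for gain of signal versus DMSO.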

[5] = TOX21_p53_BLA_p4_viability: Viability Assessment in the Tox21 HCT-116 p53 Agonism Beta-lactamase Assay, Phase 4 (AID 2283597);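 also: hits lower the luminescence signal meaning cytotoxicity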
How it was run: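 Readout: ATP luminescence (CellTiter-Glo), measured 30 min after reagent addition at RT. The reagent followed a 2 h CCF4-AM incubation, and the cells had been exposed to compound for 16 h at 37C.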

[6] = target: Cellular tumor antigen p53 (Homo sapiens) (UniProt P04637); experiment: TOX21_p53_BLA_p5_ratio: Tox21 HCT-116 p53 Agonism Beta-lactamase Assay, Ratio, Phase 5 (AID 2283599)
How it was run: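 Beta-lactamase reporter ratio (blue 460 nm over green 530 nm, 405 nm excitation) after 2 h CCF4-AM loading, in HCT-116 cells exposed 16 h at 37 C to compounds pinned at 217-fold dilution. Increases relative to DMSO baseline scored.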

[7] = TOX21_p53_BLA_p5_viability: Viability Assessment in the Tox21 HCT-116 p53 Agonism Beta-lactamase Assay, Phase 5 (AID 2283600)
How it was run: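 Workflow: seed 4000 cells per well, wait 5 h, add compounds (DMSO, 217-fold dilution), incubate 16 h, load CCF4-AM 2 h, add CellTiter-Glo, read luminescence after 30 min.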

[8] = target: Cellular tumor antigen p53 (Homo sapiens) (UniProt P04637); experiment: TOX21_p53_BLA_p4_ratio: Tox21 HCT-116 p53 Agonism Beta-lactamase Assay, Ratio, Phase 4 (AID 2283601)
How it was run: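 Signal is the blue/green (460nm/530nm) ratio of cleaved versus uncleaved CCF4-AM substrate, read after 2 h substrate loading. Cells were HCT116 carrying the p53-responsive beta-lactamase reporter, dosed 16 h at 37C, 5% CO2; CellTiter-Glo measured in parallel.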

[9] = target: THRB (gene 7068) (UniProt P10828); experiment: TOX21_TRB_BLA_Antagonist_Followup_ratio: Tox21 Thyroid Hormone Receptor beta Antagonism Beta-lactamase (BLA) Follow-Up Assay, Ratio (AID 2283958)
Sequence of THRB (gene 7068) (P10828 whole entry, looked up, the tested form may be a part): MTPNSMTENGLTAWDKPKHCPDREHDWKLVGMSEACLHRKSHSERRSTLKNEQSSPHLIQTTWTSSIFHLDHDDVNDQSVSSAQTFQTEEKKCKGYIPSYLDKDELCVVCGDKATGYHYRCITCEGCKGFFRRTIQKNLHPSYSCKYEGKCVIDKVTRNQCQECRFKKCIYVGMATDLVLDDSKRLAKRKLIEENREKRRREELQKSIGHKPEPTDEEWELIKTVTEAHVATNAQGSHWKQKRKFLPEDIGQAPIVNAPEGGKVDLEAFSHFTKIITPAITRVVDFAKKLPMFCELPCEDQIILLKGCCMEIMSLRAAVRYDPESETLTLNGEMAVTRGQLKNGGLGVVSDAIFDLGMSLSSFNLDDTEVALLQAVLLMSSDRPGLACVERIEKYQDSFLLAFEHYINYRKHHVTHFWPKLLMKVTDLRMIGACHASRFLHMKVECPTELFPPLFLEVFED
How it was run: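 Read-out: blue/green (460:530 nm) ratio of cleaved to uncleaved CCF4-AM after 2 h at room temperature, fitted against DMSO baseline. HEK293T UAS-bla cells carrying GAL4-human TRβ LBD were exposed 18 h, 37C/5% CO2.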

[10] = TOX21_TRB_BLA_Antagonist_Followup_viability: Viability Assessment in the Tox21 Thyroid Hormone Receptor beta Antagonism Beta-lactamase (BLA) Follow-Up Assay (AID 2283961)
How it was run: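 TRβ-bla HEK293T (human TRβ LBD fused to GAL4 DBD), 3,000 cells/well, 2% charcoal-stripped FBS, phenol red-free medium; 18 h compound exposure, 37C; CellTiter-Glo 30 min RT; luminescence, loss-of-signal readout.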

[11] = target: THRB (gene 7068) (UniProt P10828); experiment: TOX21_TRB_COA_Antagonist_Followup_ratio: Tox21 Thyroid Hormone Receptor beta Antagonism through Coactivator Recruitment Follow-Up Assay, Ratio (AID 2283967)
How it was run: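 Coactivator recruitment to the GST-tagged TRb ligand-binding domain (5.0 nM) was read as the 520/495 nm TR-FRET ratio, using 200 nM fluorescein SRC-2 peptide and 2 nM terbium anti-GST. Scaled between DMSO and T3 wells; loss of signal fitted.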

[12] = target: Retinoic acid receptor RXR-alpha (Homo sapiens) (UniProt P19793); experiment: TOX21_TR_RXR_BLA_Antagonist_Followup_ratio: Tox21 Thyroid Hormone Receptor beta Retinoid X Receptor alpha (RXRa) Antagonism Beta-lactamase (BLA) Follow-Up Assay, Ratio (AID 2283972)
Sequence of Retinoic acid receptor RXR-alpha (Homo sapiens) (P19793 whole entry, looked up): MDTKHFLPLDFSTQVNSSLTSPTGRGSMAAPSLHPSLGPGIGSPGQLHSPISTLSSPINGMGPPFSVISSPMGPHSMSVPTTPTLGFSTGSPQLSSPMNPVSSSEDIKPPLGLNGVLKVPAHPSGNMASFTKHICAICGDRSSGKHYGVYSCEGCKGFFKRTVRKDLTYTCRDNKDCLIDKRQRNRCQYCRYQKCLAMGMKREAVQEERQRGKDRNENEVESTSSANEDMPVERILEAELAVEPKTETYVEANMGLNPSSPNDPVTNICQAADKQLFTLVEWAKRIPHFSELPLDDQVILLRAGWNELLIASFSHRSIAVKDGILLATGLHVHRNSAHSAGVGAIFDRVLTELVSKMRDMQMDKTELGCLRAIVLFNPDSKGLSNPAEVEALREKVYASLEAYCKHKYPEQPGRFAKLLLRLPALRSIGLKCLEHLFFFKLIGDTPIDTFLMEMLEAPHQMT
How it was run: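 HEK293T RXRa-bla, 2% charcoal-stripped FBS medium, 16 h compound exposure at 37C, qHTS 11 conc x3. CCF4 FRET ratio ch2/ch1 (460:530), DMSO = baseline, loss-of-signal fit.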

[13] = TOX21_TR_RXR_BLA_Antagonist_Followup_viability: Viability Assessment in the Tox21 Thyroid Hormone Receptor beta Retinoid X Receptor alpha (RXRa) Antagonism Beta-lactamase (BLA) Follow-Up Assay (AID 2283979)
How it was run: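 Follow-up compounds (11 concentrations, triplicate) were incubated 16 h at 37C/5% CO2 with HEK293T RXRa-bla cells seeded at 2,500/well in charcoal-stripped-serum medium. ATP content by CellTiter-Glo luminescence gave viability; curves fitted in both directions against DMSO.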

SMILES | outcome [1] | outcome [2] | outcome [3] | outcome [4] | outcome [5] | outcome [6] | outcome [7] | outcome [8] | outcome [9] | outcome [10] | outcome [11] | outcome [12] | outcome [13] | AC50 [3] | AC50 [4] | AC50 [5] | AC50 [6] | AC50 [7] | AC50 [8]
Cc1nnc(NS(=O)(=O)c2ccc(N)cc2)s1 | inactive | inactive | inactive | inactive | inactive | inactive | inactive | inactive | – | – | – | – | – | – | – | – | – | – | –
CCc1cc(Cl)c(OC)c(C(=O)NC[C@@H]2CCCN2CC)c1O | inactive | inactive | inactive | inactive | inactive | inactive | inactive | inactive | inactive | inactive | inactive | inactive | inactive | – | – | – | – | – | –
O=c1[nH]c(=O)n([C@H]2C[C@H](O)[C@@H](CO)O2)cc1F | inactive | inactive | – | – | – | – | – | – | inactive | inactive | inactive | inactive | inactive | 600 nM (active) | 1450 nM (active) | 1530 nM (active) | 1800 nM (active) | 595 nM (active) | 6700 nM (active)
